Among the data in PubChem BioAssay (NCATS) are outcome and Potency values, retold here.

Unmarked numbers belong to inactive results. Results filed as inconclusive are left out. Activity calls are given as the source filed them. Unless noted, the call rests on the fitted dose curve; in most records, active means well fitted curve in the direction sought with a large enough effect; inconclusive means small, poorly fitted or top-dose-only effect, or another doubt; inactive means no such curve, though single readings can be large; an effect the other way counts as inactive or inconclusive.

Assay [1] in a line: qHTS assay for measurement of the activity of small molecule inhibitors on Zika virus induced Caspase-3 activity in human iPSC derived neural progenitor cells (hNPCs) (AID 1224857). Further: nearly all actives have a fitted effect of over 65% in size. In short, it runs like this:
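After overnight (16–20 h) culture at 350 cells/well, hNPCs get compound, then ZIKV 2 FFU/cell one hour later. Six hours on, Caspase-Glo 3/7 is added and luminescence measured.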

The nature of assay [2]: qHTS assay for measurement of the activity of small molecule inhibitors on Zika virus induced Caspase-3 activity in human astrocytoma cells (AID 1224859). In short, it runs like this:
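Inhibition of Zika-induced caspase-3/7 activity: SNB-19 cells, 1 h compound pretreatment, ZIKV 2 FFU/cell for 6 h at 37 C, Caspase-Glo luminescence read-out.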
In general terms: Quantitative high-throughput screening tests each substance at several concentrations.

Assay [3] can be described thus: qHTS assay to identify small molecule inhibitors of chordoma cells - UCH-2 (AID 1259356). Further: series mostly up to about 46 µM.
The nature of assay [4]: P-glycoprotein substrates identified in KB-8-5-11 adenocarcinoma cell line, qHTS therapeutic library screen (AID 1346987). Further: nearly all actives have a fitted effect of over 65% in size. Further: potency means the concentration at half of the fitted maximal effect. In short, it runs like this:
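Luminescence from CellTiter-Glo, read 5 min after addition, quantified survival of KB-8-5-11 (P-gp-overexpressing) cells exposed to compounds for 72 h. AC50 was derived from concentration-response curves.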

For assay [5], the target named is Atrial natriuretic peptide receptor 1 (Homo sapiens) (UniProt P16066). Put plainly: Natriuretic polypeptide receptor (hNpr1) antagonism - Pilot screen (AID 1347049; calls by dose curve;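 further: agonist-evoked cGMP luminescence read 20 min after hNppA addition; series mostly up to about 58 µM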). In short, it runs like this: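 cGMP-sensor HEK293/hNpr1 cells, 1500/well, plated overnight at 37C. 2% GloSensor reagent, 2 h RT. Compound (23 nL pin transfer) 30 min RT, baseline luminescence pre-read. 0.1 nM hNppA, 20 min RT, post-read.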

For assay [6], the target named is Atrial natriuretic peptide receptor 2 (Homo sapiens) (UniProt P20594). Put plainly: Natriuretic polypeptide receptor (hNpr2) antagonism - Pilot subtype selectivity assay (AID 1347050; calls by dose curve). In a few lines: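 Luminescence from a genetically encoded cGMP luciferase biosensor in hNpr2-expressing HEK293 cells is read before and 20 min after adding 1 nM hNppC. Test compounds, in interplate 1:5 titrations, are added 30-50 min ahead of the agonist.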

Assay [7] deals with T1, Tyrosine-protein phosphatase non-receptor type substrate 1 (Homo sapiens) + Leukocyte surface antigen CD47 (Homo sapiens) (UniProt P78324+Q08722). The assay is described as follows: CD47-SIRPalpha protein protein interaction - LANCE assay qHTS validation (AID 1347057; active means well fitted curve in the direction sought with a large enough effect in the signal ratio, with a control signal flat, not every such curve was filed as active; the % refers to the signal ratio; further: series mostly up to about 38 µM). In short, it runs like this:
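Inhibition of soluble CD47/SIRPalpha ectodomain association by titrated compounds, measured as 665/615 nm time-resolved FRET ratio after sequential 30 min room-temperature incubations.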
In general terms: TR-FRET usually uses a lanthanide donor and a delayed reading to cut background.

Assay [8] has as its target T1, Tyrosine-protein phosphatase non-receptor type substrate 1 (Homo sapiens) + Leukocyte surface antigen CD47 (Homo sapiens). The assay is described as follows: CD47-SIRPalpha protein protein interaction - HTRF assay qHTS validation (AID 1347058; active means well fitted curve in the direction sought with a large enough effect in the signal ratio, not every such curve was filed as active; the % refers to the signal ratio; further: series mostly up to about 38 µM). In short, it runs like this:
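Soluble extracellular domains (6His-CD47, Avi-tag-biotinylated SIRPalpha) in PBS pH 7.4 with 0.05% IGEPAL CA-630. Compounds were preincubated 30 min at RT with CD47 and anti-His-Eu, then SIRPalpha and SAV-XL665 were added. TR-FRET 665/615 ratio.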

The target is the same in assay [9]. The assay is described as follows: CD47-SIRPalpha protein protein interaction - Alpha assay qHTS validation (AID 1347059).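 Further: bead proximity luminescence from CD47 binding SIRPalpha after compound preincubation with SIRPalpha.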 In short, it runs like this:
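SIRPalpha-biotin 25 nM + cpd, 30 min RT, dark; add CD47-His 12.5 nM, 30 min; add Ni-NTA/SAV beads 10 ug/mL, 30 min; AlphaScreen. Buffer PBS pH 7.4 + 0.05% IGEPAL CA-630. Non-biotinylated SIRPalpha as control inhibitor.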

The target of assay [10] is Parathyroid hormone/parathyroid hormone-related peptide receptor (Homo sapiens) (UniProt Q03431). The assay is described as follows: qHTS for PTHR1 Agonists: Optimization Screen against the NCGC LOPAC library (AID 1347079).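 Further: GloSensor cAMP luminescence in HEK-293 GP2 cells expressing human PTHR1 with IBMX.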 In a few lines:
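HEK-293 GP2 cells, PTHR1 + GloSensor cAMP; 3000 cells/well, o/n. Luciferin + IBMX 0.5mM each (stock), 1 hr 37C. Cpd titration, 1 hr 37C. Lum after 15 min RT. Ctrl M-PTH(1-15) top 10uM.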

Assay [11] can be described thus: qHTS of pediatric cancer cell lines to identify multiple opportunities for drug repurposing: Primary screen for DAOY cells (AID 1347090). Further: series mostly up to about 46 µM; nearly all actives have a fitted effect of over 55% in size. In a few lines:
(§1)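 Viability measured as metabolically active cells via CellTiter-Glo luminescence following 48 hours of compound exposure, 11-point dilutions in confirmatory testing. 500-1,000 cells/well plated 5 hours before dosing; controls were DMSO and 2.3 µM bortezomib.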

Assay [12] can be described thus: qHTS of pediatric cancer cell lines to identify multiple opportunities for drug repurposing: Primary screen for SJ-GBM2 cells (AID 1347091). Further: potency means the concentration at half of the fitted maximal effect. In short, it runs like this:
as §1

A short description of assay [13]: Natriuretic polypeptide receptor (hNpr1) antagonism - Pilot counterscreen GloSensor control cell line (AID 1347045; calls by dose curve; further: series mostly up to about 38 µM). In short, it runs like this:
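Cells were first seeded and incubated overnight at 37C, then loaded with 2% GloSensor substrate for 2 h. Compounds were added for 30 min at room temperature, followed by a baseline read, 50 uM SNP and a final read after 20 min.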

Assay [14] can be described thus: NS1 protein of Zika virus - qHTS assay to identify small molecule inhibitors in human HEK 293 cells (AID 1347053). Further: series mostly up to about 46 µM; nearly all actives have a fitted effect of over 55% in size. In a few lines:
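Read-out is a two-antibody TR-FRET for ZIKV NS1, normalized between uninfected cells and infected cells. Compound added 1 h before MR766 infection at MOI 0.5; human HEK 293 cells incubated 24 h, 37 C.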

Assay [15] can be described thus: qHTS of pediatric cancer cell lines to identify multiple opportunities for drug repurposing: Primary screen for TC32 cells (AID 1347089). Further: nearly all actives have a fitted effect of over 60% in size. In a few lines:
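A viability screen of TC32 cells was run over 48 h, with primary MIPE doses spanning 0.78 nM–46 µM and NPC doses 0.59 nM–46 µM. ATP luminescence (CellTiter-Glo) served as the read-out.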

Atrial natriuretic peptide receptor 2 (Homo sapiens), sequence (P20594 whole entry, looked up): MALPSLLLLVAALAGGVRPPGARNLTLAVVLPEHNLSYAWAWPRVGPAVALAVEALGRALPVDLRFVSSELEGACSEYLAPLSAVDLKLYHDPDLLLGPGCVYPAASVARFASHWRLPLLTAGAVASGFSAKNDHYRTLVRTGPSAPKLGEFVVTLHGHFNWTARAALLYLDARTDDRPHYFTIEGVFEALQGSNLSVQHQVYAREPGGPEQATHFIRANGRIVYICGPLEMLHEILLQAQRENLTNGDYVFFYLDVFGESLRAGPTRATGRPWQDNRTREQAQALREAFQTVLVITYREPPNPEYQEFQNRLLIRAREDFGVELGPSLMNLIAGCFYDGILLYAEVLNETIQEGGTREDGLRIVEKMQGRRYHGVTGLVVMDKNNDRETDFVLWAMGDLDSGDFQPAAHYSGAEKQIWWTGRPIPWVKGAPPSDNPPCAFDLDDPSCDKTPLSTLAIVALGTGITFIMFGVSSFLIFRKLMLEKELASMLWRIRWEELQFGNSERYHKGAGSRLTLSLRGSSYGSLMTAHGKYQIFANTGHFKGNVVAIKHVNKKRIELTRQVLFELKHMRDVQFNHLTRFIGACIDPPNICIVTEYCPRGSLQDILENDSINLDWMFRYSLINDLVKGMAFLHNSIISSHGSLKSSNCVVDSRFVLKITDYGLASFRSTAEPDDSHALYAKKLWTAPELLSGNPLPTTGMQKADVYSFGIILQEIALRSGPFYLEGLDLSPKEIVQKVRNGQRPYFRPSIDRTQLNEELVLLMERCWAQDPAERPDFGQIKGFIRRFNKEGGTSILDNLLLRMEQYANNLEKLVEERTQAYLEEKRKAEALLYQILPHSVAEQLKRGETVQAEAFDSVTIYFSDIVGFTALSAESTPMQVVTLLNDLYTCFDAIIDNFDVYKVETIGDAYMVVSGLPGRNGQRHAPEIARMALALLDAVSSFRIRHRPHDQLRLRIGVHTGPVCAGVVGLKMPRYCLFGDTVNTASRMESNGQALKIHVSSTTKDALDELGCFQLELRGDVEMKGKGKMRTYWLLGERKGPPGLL
T1 sequence (P78324 whole entry, looked up, the tested form may be a part): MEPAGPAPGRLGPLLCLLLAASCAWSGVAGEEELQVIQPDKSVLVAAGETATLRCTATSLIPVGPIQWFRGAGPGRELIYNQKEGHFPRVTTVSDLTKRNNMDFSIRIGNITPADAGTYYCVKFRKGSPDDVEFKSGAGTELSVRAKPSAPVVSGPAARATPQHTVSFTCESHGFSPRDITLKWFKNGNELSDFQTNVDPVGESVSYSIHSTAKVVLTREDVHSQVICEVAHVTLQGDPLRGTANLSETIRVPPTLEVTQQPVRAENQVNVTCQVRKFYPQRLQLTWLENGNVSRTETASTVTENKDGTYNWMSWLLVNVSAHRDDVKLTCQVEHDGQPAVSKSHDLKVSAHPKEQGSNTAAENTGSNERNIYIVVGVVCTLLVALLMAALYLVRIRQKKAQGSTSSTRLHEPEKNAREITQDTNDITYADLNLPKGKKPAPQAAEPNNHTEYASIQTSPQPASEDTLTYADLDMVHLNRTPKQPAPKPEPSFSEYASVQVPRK
T1 sequence (Q08722 whole entry, looked up, the tested form may be a part): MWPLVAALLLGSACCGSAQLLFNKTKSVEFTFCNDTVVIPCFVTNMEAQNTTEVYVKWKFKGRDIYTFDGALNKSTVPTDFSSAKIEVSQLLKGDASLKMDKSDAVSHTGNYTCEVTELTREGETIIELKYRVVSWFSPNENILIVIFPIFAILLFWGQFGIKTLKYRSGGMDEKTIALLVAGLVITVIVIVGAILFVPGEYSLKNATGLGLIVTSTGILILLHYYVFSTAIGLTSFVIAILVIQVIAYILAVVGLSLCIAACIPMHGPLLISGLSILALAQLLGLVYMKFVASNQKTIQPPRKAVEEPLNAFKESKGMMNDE
Parathyroid hormone/parathyroid hormone-related peptide receptor (Homo sapiens), sequence (Q03431 whole entry, looked up): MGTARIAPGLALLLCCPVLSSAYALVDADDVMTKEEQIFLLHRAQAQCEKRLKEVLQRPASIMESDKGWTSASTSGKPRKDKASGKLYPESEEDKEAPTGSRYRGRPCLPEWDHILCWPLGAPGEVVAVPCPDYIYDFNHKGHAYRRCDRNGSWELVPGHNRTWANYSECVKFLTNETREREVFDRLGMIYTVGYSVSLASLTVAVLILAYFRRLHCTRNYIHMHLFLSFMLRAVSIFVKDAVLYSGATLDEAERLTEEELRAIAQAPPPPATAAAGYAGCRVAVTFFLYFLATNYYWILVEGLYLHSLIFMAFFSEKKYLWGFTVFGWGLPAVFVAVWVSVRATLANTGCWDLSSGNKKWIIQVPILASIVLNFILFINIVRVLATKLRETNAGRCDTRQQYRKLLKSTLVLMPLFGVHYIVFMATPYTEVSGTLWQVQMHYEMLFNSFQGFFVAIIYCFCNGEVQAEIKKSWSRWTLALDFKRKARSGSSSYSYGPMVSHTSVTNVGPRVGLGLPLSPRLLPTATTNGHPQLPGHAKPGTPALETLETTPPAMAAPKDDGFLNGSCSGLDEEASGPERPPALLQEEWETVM
Atrial natriuretic peptide receptor 1 (Homo sapiens), sequence (P16066 whole entry, looked up): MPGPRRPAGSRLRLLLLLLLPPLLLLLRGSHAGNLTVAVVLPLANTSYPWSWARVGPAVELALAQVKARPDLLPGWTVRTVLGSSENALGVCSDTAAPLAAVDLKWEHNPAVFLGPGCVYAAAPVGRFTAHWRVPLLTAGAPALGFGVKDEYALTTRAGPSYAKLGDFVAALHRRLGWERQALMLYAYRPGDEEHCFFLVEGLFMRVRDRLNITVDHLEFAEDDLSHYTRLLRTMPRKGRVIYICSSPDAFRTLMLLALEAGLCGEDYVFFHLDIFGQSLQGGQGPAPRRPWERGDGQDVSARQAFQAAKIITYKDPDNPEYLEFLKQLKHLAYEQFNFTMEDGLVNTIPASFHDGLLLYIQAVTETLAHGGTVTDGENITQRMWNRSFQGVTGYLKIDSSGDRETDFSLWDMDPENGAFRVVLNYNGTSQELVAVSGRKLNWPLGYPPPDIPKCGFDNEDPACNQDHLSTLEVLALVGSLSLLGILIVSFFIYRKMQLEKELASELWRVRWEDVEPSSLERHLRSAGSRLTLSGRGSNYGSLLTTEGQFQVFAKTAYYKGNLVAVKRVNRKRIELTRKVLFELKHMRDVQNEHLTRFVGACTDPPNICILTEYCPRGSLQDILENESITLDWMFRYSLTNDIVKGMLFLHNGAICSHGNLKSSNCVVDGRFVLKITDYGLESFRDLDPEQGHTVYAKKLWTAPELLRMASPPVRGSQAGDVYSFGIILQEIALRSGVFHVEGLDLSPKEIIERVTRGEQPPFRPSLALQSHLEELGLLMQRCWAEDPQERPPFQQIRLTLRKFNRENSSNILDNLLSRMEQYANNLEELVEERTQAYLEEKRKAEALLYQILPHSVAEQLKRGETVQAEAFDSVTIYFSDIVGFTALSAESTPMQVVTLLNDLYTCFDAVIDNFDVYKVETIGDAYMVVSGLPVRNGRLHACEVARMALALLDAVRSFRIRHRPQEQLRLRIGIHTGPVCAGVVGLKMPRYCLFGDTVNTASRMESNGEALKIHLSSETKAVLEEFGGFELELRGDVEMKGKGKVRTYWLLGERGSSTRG

With `OCCN1CCN(CC/C=C2/c3ccccc3Sc3ccc(C(F)(F)F)cc32)CC1`, the outcome in assay [1], in assay [2], in assay [7], in assay [8] and in assay [10] was inactive. Besides, the Potency entry in assay [3], in [5], in assay [6], in [9] and in assay [11] was “inactive” in each case. In addition, the Potency in assay [4] is 18.4 µM (active); in assay [12], 21.1 µM (active).
For the compound `CC(C)(Oc1ccc(CCNC(=O)c2ccc(Cl)cc2)cc1)C(=O)O`, the compound was called inactive in [1], in [2], in assay [14] and in assay [8]. Moreover, the Potency entry in [3], in assay [4], in assay [13], in assay [5], in assay [6] and in assay [9] was “inactive” in each case. Also, the Potency entry in assay [15], in [11] and in assay [12] was “inactive” each time.
Turning to `COc1cc(C(=O)OCCCN2CCCN(CCCOC(=O)c3cc(OC)c(OC)c(OC)c3)CC2)cc(OC)c1OC`, the compound was classed as inactive in [1], in [2], in assay [14] and in assay [8]. Further, the Potency result in assay [3], in assay [13], in assay [5], in assay [6], in assay [9] and in assay [15] was “inactive” throughout. Also, in assay [11], the Potency result is “inactive”.
`O=C(CCNNC(=O)c1ccncc1)NCc1ccccc1`: the compound was called inactive in [1], in assay [2], in [14], in [8] and in assay [10]. Also, the Potency entry in [3], in assay [4], in assay [13], in assay [5], in assay [6] and in assay [9] was “inactive” in each case. Also, the Potency result in [15], in assay [11] and in assay [12] was “inactive” in each case.
`C[C@]12CC[C@@H]3c4ccc(O)cc4C[C@@H](CCCCCCCCCS(=O)CCCC(F)(F)C(F)(F)F)[C@H]3[C@@H]1CC[C@@H]2O` (stereo not given in full): the compound was called inactive in [1], in assay [2], in assay [14], in [8] and in assay [10]. Further, the Potency result in [3], in [4], in [13], in assay [5], in assay [6] and in assay [9] was “inactive” throughout. Besides, the Potency result in assay [15] and in assay [11] was “inactive” in each case.
For the compound `CN(C)CC[C@@H](c1ccc(Br)cc1)c1ccccn1`, the compound was called inactive in [1], in [2], in assay [14] and in assay [10]. Besides, the Potency result in assay [3], in assay [13], in assay [5], in assay [6], in assay [15] and in assay [11] was “inactive” in each case. In assay [12], the Potency entry was “inactive”.
With `COc1ccc(CN(CCN(C)C)c2ccccn2)cc1`, the compound was classed as inactive in assay [1], in assay [2], in [14] and in assay [8]. The Potency result in [3], in assay [4], in assay [13], in assay [6], in assay [9] and in assay [15] was “inactive” throughout. The Potency result in assay [11] and in assay [12] was “inactive” each time.
Turning to `CCO/C([O-])=N/c1c[n+](N2CCOCC2)no1`, the compound was classed as inactive in assay [1], in assay [2], in assay [14] and in [10]. Further, the Potency result in [3], in [4], in assay [13], in [5], in assay [6] and in assay [9] was “inactive” throughout. Besides, the Potency entry in [15], in assay [11] and in [12] was “inactive” in each case.
For the compound `CN(C)C/C=C(/c1ccc(Br)cc1)c1cccnc1`, the compound was classed as inactive in assay [1], in [2], in assay [14] and in assay [8]. The Potency entry in [3], in assay [13], in assay [5], in assay [6], in assay [9] and in assay [15] was “inactive” throughout. The Potency result in assay [11] and in [12] was “inactive” each time.
`COC(=O)[C@H]1[C@H]2C[C@@H]3c4[nH]c5cc(OC)ccc5c4CCN3C[C@H]2C[C@@H](OC(=O)c2cc(OC)c(OC)c(OC)c2)[C@@H]1OC`: the result in assay [1], in assay [2], in assay [14] and in assay [10] was inactive. In addition, the Potency result in [3], in assay [4], in assay [13], in assay [5], in assay [6] and in assay [12] was “inactive” each time.
As to `CCCCCN(CCCCC)C(=O)C(CCC(=O)O)NC(=O)c1ccc(Cl)c(Cl)c1` (stereo not given), the compound was called inactive in [1], in [2], in assay [14], in assay [8] and in assay [10]. The Potency result in assay [3], in assay [4], in assay [13], in assay [5], in assay [6] and in assay [9] was “inactive” in each case. The Potency result in assay [15], in [11] and in [12] was “inactive” in each case.
